The campaign covered roughly 69,000 compounds. About 8,600 (12%) showed an effect of 50% or more. The entries come from a sample that favours strong results as a whole.
These molecules were tested on Plasmodium berghei (assay: Screen against P. berghei liver stage (PbLuc), transformed with Luciferase, at 10uM). Settings: tested at 10 uM.
Assay type: functional, HepG2

Row | SMILES | INHIBITION [%]
1 | COc1cccc(-c2noc(C3CCN(Cc4ccc(C)cc4)C3)n2)c1 (centres undefined) | 66.4
2 | CN(C)C(=O)CCCS(=O)(=O)Cc1cc(Cl)c2c(c1)OCCO2 | 31.9
3 | Cc1cnccc1-n1nc(C(C)C)nc1CCc1cnccn1 | -3.12
4 | O=S(=O)(NCCc1ccccc1F)N1CCOCC1 | 53.8
5 | O=C(CN1CCCC(c2noc(C3CC3)n2)C1)N1CCCC1 (centres undefined) | 15.6
6 | COc1ccc(C[C@H]2CN(c3nnc(C)s3)CC[C@@H]2OC)cc1 | -3.83
7 | Cc1ccccc1CN1CCN(C(C)c2nc(C3CC3)no2)CC1 (centres undefined) | 5.7
8 | COc1ccccc1C1(CNCc2cccc(C#N)c2)CCOCC1 | 20.9
9 | CCN1CCN(C)C(=O)C12CCN(Cc1csc(C)n1)CC2 | -1.28
10 | COc1cccc2ccc(CN3CCN(c4ncccc4C)CC3)nc12 | 61.1
11 | CC(=O)N(C)C1CCC2(CC1)CNC(=O)c1cc(C)ccc1O2 (centres undefined) | -20.2
12 | O=S(=O)(N1CCOCC1)N1CCC(Oc2cnccn2)CC1 | 32.8
13 | Cn1nnc2c1C(COCc1ccccn1)CN(Cc1ccoc1)C2 (centres undefined) | 49.2
14 | CCc1nncn1CCNC(=O)N1CCN(Cc2ccccc2)CC1 | 35.3
15 | Cc1ccn(CC(=O)Nc2cc(-c3ccncc3)[nH]n2)n1 | 39.6
16 | CCN(CCNC(=O)Nc1nnc(C)s1)C(=O)OC(C)(C)C | -19.3
17 | Cc1nnc2n1CCN(C(=O)c1ccn(-c3cccc(F)c3)n1)C2 | -1.15
18 | c1ccc(-c2nnc([C@H]3CCN(C4CCOCC4)C3)o2)cc1 | 18.4
19 | CCN(CC)C(=O)Cn1cc(-c2nc(-c3ccccc3C)no2)nn1 | -19.1
20 | Cc1noc(C)c1CN1C[C@@H]2COC[C@H](C(=O)N3CCCO3)[C@@H]2C1 | 62.5
21 | OCC1CCCCN1Cc1cc(O)c2cccc(F)c2n1 (centres undefined) | 27.6
22 | O=C1OC2(CCN(C(=O)C3NCCc4[nH]cnc43)CC2)c2ccccc21 (centres undefined) | 23.5
23 | Cn1ccnc1CNC(=O)N(CCCO)C1CCCc2ccccc21 (centres undefined) | -17.4
24 | Cc1cc(C(=O)N2CCCC(c3nncn3C)C2)no1 (centres undefined) | 36.5
25 | Cc1nnnn1-c1cc(NCc2cccc(C#N)c2)ccc1F | 31
26 | C=c1nc(NC)sc1=C1NC(c2c(C)ncc3c2CCNC3)=NO1 | 39.3
27 | COc1ccccc1C1(CNc2nnc(C)c(C)c2C#N)CCCC1 | 97.1

Row | SMILES | INHIBITION [%]
28 | CC(C)n1nc2c(cc1=O)CN(CCOc1ccc(C#N)cc1)CC2 | -7.94
29 | O=C(NCc1cccc(Cl)c1)C1=NOC2(CCNC2)C1 (centres undefined) | 21.5
30 | Cc1ncc2c(n1)CN(C=C1NN=C(c3occc3C)O1)CC2 | 47.6
31 | CC(C)n1nc(CN2CCOCC2)c2c1CN(Cc1ccsc1)C2 | -18.2
32 | Cc1nnc(N2CCNCC2)c(C(N)=O)c1C | 41.5
33 | Cc1cc(N2CCC(CO)(CC3CCCCO3)CC2)c2ccccc2n1 (centres undefined) | 47.6
34 | CSC1=Nc2c(cnn2-c2cccc(Cl)c2)C2=NCCCN12 | 79.7
35 | Cc1ccc(NC2CCN(C(=O)c3ccc(C(N)=O)s3)CC2)nn1 | 42
36 | CC(=O)N1[C@H](CN(C)C)C[C@@H]2CN(C(=O)c3cncc(C)c3)CC[C@@H]21 | 23.5
37 | COc1ccc2c(c1)CCCN(C(C)C(=O)NC(C)C)C2 (centres undefined) | -9.87
38 | Cn1ncnc1CNc1ccc2c(c1)N(C(=O)OC(C)(C)C)CCC2 | 52.4
39 | CNC(=O)N1CC[C@H]2N(C)CC[C@@]2(C(=O)N2CCOCC2)CC1 | -18.4
40 | Cc1nn(C)c(C)c1C1CCCN1C(=O)c1ccc(C(N)=O)cn1 (centres undefined) | 9.555
41 | CNC(=O)C1(CCCc2ccncc2)CCCCN1 (centres undefined) | -4.51
42 | c1cc(CCNc2ccc(CC3CCNC3)cn2)ccn1 (centres undefined) | 19.3
43 | Nc1nc(CN2CCOC(Cn3cccn3)C2)nc2ccccc12 (centres undefined) | 1.75
44 | CC(C)(C)n1ncc2c1CCCC2NCc1ccc2ncccc2c1 (centres undefined) | 72.8
45 | C/N=C1\c2cc3cc(OC)ccc3n2CCN1C | -6.09
46 | O=C(Nc1ccc(-n2cccn2)cc1)N1CCC(O)C1 (centres undefined) | 42.3
47 | Cc1cc(C)nc(N2CCC(C(=O)O)(n3ccc(C(C)(C)C)n3)CC2)n1 | 25.4
48 | O=S(=O)(NCC1CCCN(Cc2ccccc2F)C1)C1CC1 (centres undefined) | 11.5
49 | CCN1C(=O)CC[C@@H]2[C@H]1CCN2S(=O)(=O)Cc1ccc(C)cc1 | 45.2
50 | N#Cc1ccccc1CN1CCc2sccc2C1 | 60.4
51 | CS(=O)(=O)NC1CC2(CCN(CC3CC3)CC2)Oc2ccccc21 (centres undefined) | 19.4
52 | Cc1nc(CN2CCN(C(=O)Cc3cccc(Cl)c3)CC2)no1 | -2.04
53 | COCCCN1CC2(CCCN(CCn3cc(Cl)cn3)C2)CCC1=O (centres undefined) | 17.4
54 | CCn1cc2c(n1)CN(CC1CC1)CC2COCC1CC1 (centres undefined) | 19.3

From ChEMBL document CHEMBL4513216, “Probing the Open Global Health Chemical Diversity Library for Multistage-Active Starting Points for Next-Generation Antimalarials” (ACS Infect Dis, 2020)
